Screening data as filed in PubChem.
This is a sample that favours compounds with a hit; in the whole collection about 27% have one here.
Cav3 T inh – inhibitors of human Cav3.2 T-type calcium channel | B-score at 10 µM | Cav3.2-expressing cells, Fluo-4 calcium fluorescence FDSS; stronger effect = lower value | 100,000 compounds, 4% hits | O95180;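 active = single-dose well whose peak fluorescence ratio is a statistical outlier from its plate by either plate-standardised score or position-corrected B-score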
CYP2C19 inhib – blocks human cytochrome P450 2C19; CYP2C19 Supersomes, luciferin-H EGE luminescence, 30 min; P33261; inhibition, % at 5 µM; 96,000 compounds, 21% hits;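 active = CYP2C19 inhibition above a set limit at 5 µM in the primary screen, cut at about 50% in these data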;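 also: plate controls were negative control wells for no effect and 2.5 mM tranylcypromine positive control for full effect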
CYP2C9 act – CYP2C9 (human) activation | 96,000 compounds, 1.4% hits | activation factor at 5 µM | P11712 | recombinant CYP2C9, luciferin-H conversion, luminescence; stronger effect = higher value; factor 1 = untreated enzyme, 0 = blocked;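 active = activation factor of 2 or more for CYP2C9 at a 5 µM dose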;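 also: 0 = sulfaphenazole-blocked wells and 1 = vehicle-only wells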
Target sequence (P11712 whole entry, looked up): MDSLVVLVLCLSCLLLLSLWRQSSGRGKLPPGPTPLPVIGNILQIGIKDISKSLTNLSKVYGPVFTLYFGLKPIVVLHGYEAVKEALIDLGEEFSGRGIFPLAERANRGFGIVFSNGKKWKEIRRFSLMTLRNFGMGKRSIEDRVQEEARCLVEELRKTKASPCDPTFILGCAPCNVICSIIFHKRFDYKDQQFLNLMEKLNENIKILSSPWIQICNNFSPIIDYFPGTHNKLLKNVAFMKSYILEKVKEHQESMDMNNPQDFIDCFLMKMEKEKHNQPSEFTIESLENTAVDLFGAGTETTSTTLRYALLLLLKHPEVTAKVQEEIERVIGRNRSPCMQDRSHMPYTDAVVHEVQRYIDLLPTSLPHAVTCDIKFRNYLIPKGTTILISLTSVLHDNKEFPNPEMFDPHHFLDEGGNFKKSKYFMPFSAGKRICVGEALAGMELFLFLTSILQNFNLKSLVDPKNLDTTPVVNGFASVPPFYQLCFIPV
CYP2C19 activ – cytochrome P450 2C19 (human) activation | P33261 | recombinant CYP2C19, luciferin-H EGE luminescence; stronger effect = higher value; 0 = fully inhibited enzyme, 1 = untreated enzyme | activation factor at 5 µM | 96,000 tested, under 10 active | AID 1025;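 active = activation factor of at least 2 at 5 µM in the primary screen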;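 also: 0 = wells with 2.5 mM tranylcypromine and 1 = vehicle-only wells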
CYP2C9 inh – inhibitors of human CYP2C9; P11712; CYP2C9 Supersomes, luciferin-H conversion, luminescence; inhibition, % at 5 µM; 96,000 compounds, 20% hits; AID 777;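 active = blocking of liver enzyme CYP2C9 beyond about 50% at 5 µM, limit read from the data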
* marks the source's active call; other numbers are inactive results.

`O=C1CCCN1c1ccc(S(=O)(=O)Oc2cccc(Cl)c2)cc1[N+](=O)[O-]` gave Cav3 T inh -1.4, CYP2C19 inhib 66*, CYP2C9 act 0.5, CYP2C19 activ 0.3 and CYP2C9 inh 46.
CCOc1ccc(N2C(=O)CC(NCCc3ccc(S(N)(=O)=O)cc3)C2=O)cc1 (stereo unspecified) was read as Cav3 T inh -1.7, CYP2C19 inhib 14, CYP2C9 act 0.9, CYP2C19 activ 0.9 and CYP2C9 inh 7.
For O=C(O)C1CC(c2cccc(Br)c2)=NO1 (stereo unspecified) the results were Cav3 T inh 0.095, CYP2C19 inhib 1, CYP2C9 act 1.2, CYP2C19 activ 1 and CYP2C9 inh -23.
O=C(NCCN1C(=O)C2C3C=CC(C3)C2C1=O)N1CCOCC1 (stereo unspecified) was read as Cav3 T inh 0.23, CYP2C19 inhib -8, CYP2C9 act 1, CYP2C19 activ 1.1 and CYP2C9 inh -2.
CC1=C(C(=O)OCc2ccccc2)C(c2cccnc2)c2c(n(C)c(=O)n(C)c2=O)N1 (stereo unspecified) was read as Cav3 T inh -0.0047, CYP2C19 inhib 94*, CYP2C9 act 0.4, CYP2C19 activ 0.1 and CYP2C9 inh 60*.
O=C(O)Cn1nnn(-c2ccccc2)c1=S was read as Cav3 T inh 0.64, CYP2C19 inhib -6, CYP2C9 act 1.1, CYP2C19 activ 1.1 and CYP2C9 inh -12.
`CCOC(=O)C1CCN(C(=O)CN(c2ccc3c(c2)OCCO3)S(C)(=O)=O)CC1` gave Cav3 T inh 1, CYP2C19 inhib 0, CYP2C9 act 1, CYP2C19 activ 1 and CYP2C9 inh -3.
`N#Cc1c(NC(=O)CSc2ncn(-c3ccccc3)n2)sc2c1CCCC2` gave Cav3 T inh 0.36, CYP2C19 inhib 81*, CYP2C9 act 0.1, CYP2C19 activ 0.2 and CYP2C9 inh 90*.
`Cc1cc(C)cc(NC(=O)CCC(=O)Nc2cc(C)on2)c1` gave Cav3 T inh -0.026.
For Nc1nnnn1/N=C/c1cccc(Oc2ccccc2)c1 the results were Cav3 T inh -0.13, CYP2C19 inhib 56*, CYP2C9 act 0.9, CYP2C19 activ 0.4 and CYP2C9 inh 8.
`O/N=C(\c1ccc(Cl)cc1Cl)c1ncc(C(F)(F)F)cc1Cl` gave Cav3 T inh -6.8*, CYP2C19 inhib 93*, CYP2C9 act 0.3, CYP2C19 activ 0.1 and CYP2C9 inh 74*.
For CCOC(=O)c1cccc(NC(=O)c2ccco2)c1 the results were Cav3 T inh 0.24, CYP2C19 inhib 27, CYP2C9 act 1.2, CYP2C19 activ 0.7 and CYP2C9 inh -16.
Screening Cc1cc(NC(=O)C2CCN(S(=O)(=O)Cc3ccccc3)CC2)ccc1-n1cnnn1 returned Cav3 T inh 0.3.
`CCCCCC/C=C/c1ccc(OC)c([C@H]2[C@H]3C=CC[C@@H](C)[C@@H]3C(=O)N2Cc2ccccc2)c1` gave Cav3 T inh -0.49.
Screening O=C(c1ccccc1)N1CCN(C(=O)c2ccccc2)CC1 returned Cav3 T inh 0.64.
For Cc1cc(C)n(CC(O)CN(c2ccccc2)S(=O)(=O)c2ccccc2)n1 (stereo unspecified) the results were Cav3 T inh -0.07, CYP2C19 inhib 13, CYP2C9 act 0.8, CYP2C19 activ 0.9 and CYP2C9 inh 18.
`CCOC(=O)c1c(NC(=O)c2nn(CC)cc2Br)c(C#N)cn1-c1ccccc1` gave Cav3 T inh -4, CYP2C19 inhib 75*, CYP2C9 act 1, CYP2C19 activ 0.2 and CYP2C9 inh -2.
`COc1ccc(OC)c(C2=NOC(C(=O)N3CCCc4ccccc43)C2)c1` (stereo unspecified) gave Cav3 T inh -0.7, CYP2C19 inhib 41, CYP2C9 act 2.4*, CYP2C19 activ 0.6 and CYP2C9 inh -140.
Screening CCOCCCNC(=O)c1c(C)c(C(=O)OCC)n(C)c1C returned Cav3 T inh 0.59, CYP2C19 inhib 8, CYP2C9 act 1.7, CYP2C19 activ 0.9 and CYP2C9 inh -69.
For Cc1ccc(-c2ncccc2OC(=O)C23CC4CC(CC(C4)C2)C3)cc1 the results were CYP2C19 inhib -6, CYP2C9 act 1.1, CYP2C19 activ 1.1 and CYP2C9 inh -9.
For Cc1ccc(C2=NN(C(=S)Nc3ccccc3)C(c3ccco3)C2)cc1 (stereo unspecified) the results were Cav3 T inh -3, CYP2C19 inhib 24, CYP2C9 act 0.5, CYP2C19 activ 0.8 and CYP2C9 inh 52*.
`Cc1ccc(N(C)C(=O)N2CCN(S(=O)(=O)c3ccc4ccccc4c3)CC2)cc1` gave Cav3 T inh -3.6, CYP2C19 inhib 57*, CYP2C9 act 0.7, CYP2C19 activ 0.4 and CYP2C9 inh 34.
Screening CCCCN(C(=O)NC(=O)Nc1c(C)cc(C)cc1C)S(C)(=O)=O returned Cav3 T inh -0.24, CYP2C19 inhib 37, CYP2C9 act 0.7, CYP2C19 activ 0.6 and CYP2C9 inh 25.
Cc1c(NC(=O)CSc2nnnn2-c2ccc(O)cc2)c(=O)n(-c2ccccc2)n1C was read as Cav3 T inh 0.021, CYP2C19 inhib 10, CYP2C9 act 1.6, CYP2C19 activ 0.9 and CYP2C9 inh -59.
Screening CC(NC(=O)c1ccc(Cl)cc1)c1nnc(SCc2ccc([N+](=O)[O-])cc2)n1C (stereo unspecified) returned CYP2C19 inhib 0, CYP2C9 act 1, CYP2C19 activ 1 and CYP2C9 inh 3.
Screening N#Cc1c(NC(=O)CSc2ncc(-c3ccccc3)n2CC2CCCO2)sc2c1CCCC2 (stereo unspecified) returned Cav3 T inh -2.8, CYP2C19 inhib 60*, CYP2C9 act 0.3, CYP2C19 activ 0.4 and CYP2C9 inh 73*.
`O=C(/C=C/c1cccc([N+](=O)[O-])c1)NCc1cccnc1` gave Cav3 T inh 0.63, CYP2C19 inhib 31, CYP2C9 act 0.7, CYP2C19 activ 0.7 and CYP2C9 inh 34.
For Cc1cc(C)n(S(=O)(=O)c2ccc(Cl)c(Cl)c2Cl)n1 the results were Cav3 T inh -1.8, CYP2C19 inhib 69*, CYP2C9 act 1.7, CYP2C19 activ 0.3 and CYP2C9 inh -73.
`CCCCn1nc2cc(C(=O)NCc3ccccc3OC)ccc2c1OCC` gave Cav3 T inh -0.4, CYP2C19 inhib 47, CYP2C9 act 0.4, CYP2C19 activ 0.5 and CYP2C9 inh 56*.
COC(=O)[C@@H]1C[C@H]2CC[C@H](O)C[C@H]2N1Cc1ccccc1OS(=O)(=O)c1ccc(C)cc1 was read as Cav3 T inh 0.99.
Cc1cc2n(n1)C(c1ccc(N(C)C)cc1)Nc1ccccc1-2 (stereo unspecified) was read as Cav3 T inh -7.2*, CYP2C19 inhib 28, CYP2C9 act 0.8, CYP2C19 activ 0.7 and CYP2C9 inh 25.
